Source: PubChem BioAssay
Cruzain inh noDet: blocks cruzain activity in detergent-free assay | Potency, µM, usual class: inhibitors | P25779 | purified cruzain, Z-FR-AMC fluorescence, no detergent | hit rate 2.3% among 200,000; note: nearly all actives have a fitted effect of over 40% in size
Target sequence (P25779 123-467 limits assumed): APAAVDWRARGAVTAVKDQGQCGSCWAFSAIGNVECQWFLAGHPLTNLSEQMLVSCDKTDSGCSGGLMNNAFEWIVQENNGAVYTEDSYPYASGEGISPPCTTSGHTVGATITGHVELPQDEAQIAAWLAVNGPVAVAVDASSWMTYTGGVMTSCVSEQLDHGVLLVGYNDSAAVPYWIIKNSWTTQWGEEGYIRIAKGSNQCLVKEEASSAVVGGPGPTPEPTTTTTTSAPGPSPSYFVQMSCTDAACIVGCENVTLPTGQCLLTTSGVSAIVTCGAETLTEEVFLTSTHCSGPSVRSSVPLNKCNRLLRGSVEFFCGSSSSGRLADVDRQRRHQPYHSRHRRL
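Purified cruzain at 1.5 nM, pre-incubated 15 min with compound at room temperature in 100 mM sodium acetate pH 5.5, 5 mM DTT, 0.00005% Triton X-100. Reaction started with 2 uM Z-FR-AMC; AMC fluorescence increase over 60 s gives rate.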
Cruzain inh Det: blocks cruzain activity in presence of Triton detergent. P25779. Potency, µM, hits mostly inhibitors. purified cruzain, Z-FR-AMC fluorescence, 0.01% Triton. AID 1478. hit rate 0.43% among 200,000; note: nearly all actives have a fitted effect of over 40% in size
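Z-FR-AMC hydrolysis (2 uM substrate) by cruzain (1.5 nM) monitored kinetically at ex 360/em 450 nm after 15 min room-temperature compound exposure; 0.01% Triton X-100, pH 5.5, 5 mM DTT.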
Papain inh: counter-screen for cruzain inhibitors: papain inhibition. shares compounds with Cruzain inh Det. purified papain, Z-FR-AMC fluorescence cleavage. Potency, µM, usual class: inhibitors. hit rate 41% among 410; note: nearly all actives have a fitted effect of over 35% in size
Of the large screens only hits and unclear results are named; the others gave an inactive call (follow-up assays come after a bar, where shown). An excerpt weighted towards active compounds, which were near 2.4% of everything screened. Calls come from the whole dose curve; as a rule, active = well fitted curve in the direction sought with a large enough effect; inconclusive = small, poorly fitted or top-dose-only effect, or another doubt; inactive = no such curve, though single readings can be large; an effect the other way counts as inactive or inconclusive.

Cc1cccc(NC(=O)c2ccc(F)c(S(=O)(=O)N3CCN(c4ccc(F)cc4)CC3)c2)c1	Cruzain inh noDet inconclusive
CC(=O)N1CCN(C(=S)c2ccc(-c3ccc(Cl)cc3)o2)CC1	Cruzain inh noDet inconclusive, Cruzain inh Det 8.9µM | Papain inh 16µM
CCn1c(C(=O)NCc2ccc(F)cc2)cc2oc3ccccc3c21	none
C/C(=N\N=C(/N)SC1CC(=O)N(c2ccc(Cl)cc2)C1=O)c1cccs1 (stereo not given)	none
COc1ccc(NS(=O)(=O)c2cc(NC(=O)/C=C/c3ccccc3OC)ccc2N2CCCCC2)cc1	Cruzain inh noDet 3.2µM | Papain inh inactive
CCN(CC)C(=O)c1sc2c(c1C)c(=O)n(CCc1ccccc1)c(=O)n2Cc1ccc(C)cc1	Cruzain inh noDet inconclusive
CC(=O)Nc1ccc(Cl)c(C(N)=O)c1	none
Cc1ccc(N2C(=O)C(Cl)=C(N3CCN(C)CC3)C2=O)c(C)c1	Cruzain inh noDet inconclusive
COc1ccc(CCNC(=O)c2cccc(-n3cnc4cccnc43)c2C)cc1OC	none
COC(=O)c1c(C)oc2ccc(N(C(=O)c3ccncc3)S(=O)(=O)c3cc(C)c(C)cc3C)cc12	none
O=C(/C=C/C(=O)Oc1ccccc1C(=O)O)Oc1ccccc1C(=O)O	none
CC(C)C[C@H](N)c1nnc(S(=O)(=O)Cc2ccc(F)cc2)o1	Cruzain inh noDet 13µM, Cruzain inh Det 13µM | Papain inh inactive
O=C(NC(Nc1ncc(S(=O)(=O)c2ccc([N+](=O)[O-])cc2)s1)(C(F)(F)F)C(F)(F)F)c1ccc(Cl)cc1	none
COc1ccc2cc3cc(C(=O)NCCN4CCN(Cc5ccccc5)CC4)oc3nc2c1	Cruzain inh Det inconclusive
CCOC(=O)c1cc2c(=O)n3ccccc3nc2n(Cc2ccco2)c1=NC(=O)c1cccc(C)c1	none
COC(=O)CS(=O)(=O)c1nnc([C@H](Cc2ccccc2)NC(=O)OC(C)(C)C)o1	Cruzain inh noDet 10µM, Cruzain inh Det 7.1µM | Papain inh 5.6µM
CCSc1nnc(NC(=O)/C=C/c2ccc3c(c2)OCO3)s1	Cruzain inh noDet 16µM, Cruzain inh Det 16µM | Papain inh inactive
CCOc1ccccc1C(=O)N(Cc1ccco1)Cc1ccco1	none
CCc1ccc(S(=O)(=O)N(C(C)=O)c2ccc3oc4c(c3c2)CCCC4)cc1	none
O=C(CCN1C(=O)/C(=C/C=C/c2ccccc2)SC1=S)Nc1nccs1	Cruzain inh noDet 3.2µM | Papain inh inactive
CCNC(=O)c1ccc2nc(-c3ccccc3)c(-c3ccccc3)nc2c1	none (no result: Cruzain inh noDet, Cruzain inh Det) | Papain inh inactive
CSc1ccc(/C=C2/C(C)=C(CC(=O)O)c3cc(F)ccc32)cc1	none
CCSc1nnc(NC(=O)c2ccc(Br)s2)s1	Cruzain inh noDet 25µM | Papain inh inactive
Cc1cc(-c2nc3cccnc3s2)ccc1NS(=O)(=O)c1ccc2c(c1)OCCO2	Cruzain inh noDet inconclusive
CCCn1c(C)cc(/C=C(\C#N)C(=O)OCC(=O)Nc2ccc(OC)c(Cl)c2)c1C	none
COc1ccc2oc(-c3ccc(C)c(NC(=O)c4ccc(-c5ccccc5[N+](=O)[O-])o4)c3)nc2c1	none
COc1cccc(OC)c1-c1nn2c(-c3n[nH]c4c3CCC4)nnc2s1	none (no result: Cruzain inh noDet, Cruzain inh Det) | Papain inh 16µM
CCC(C(=O)NC1CCCCC1)n1c(SCc2ccccc2F)nc2ccncc21 (stereo not given)	Cruzain inh noDet inconclusive, Cruzain inh Det 13µM | Papain inh 28µM
CN1/C(=C\C=Nc2ccccc2)C(C)(C)c2ccccc21	none
C/C(CC(=O)Nc1ccc(Cl)c(Cl)c1)=N\NC(N)=S	Cruzain inh noDet 0.32µM, Cruzain inh Det 0.5µM | Papain inh inactive
CC(C)(C)c1ccc(-c2cc(C(=O)NNC(=O)Nc3ccccc3)c3ccccc3n2)cc1	Cruzain inh noDet inconclusive
COc1ccc(NC(=O)COC(C)=O)cc1Cl	none
O=C(O)Cc1cccnc1	none
O=c1cc(-c2ccccc2Cl)oc2c(NS(=O)(=O)c3cc(Cl)cc(Cl)c3O)ccc(O)c12	Cruzain inh Det 25µM | Papain inh 4.5µM
CCOc1ccc(CCNC(=O)c2cc3c(=O)[nH]c4ccc(C)cc4c3s2)cc1OCC	Cruzain inh noDet inconclusive
CCOC(=O)c1cc2c(=O)n3ccccc3nc2n(Cc2ccco2)c1=NC(=O)c1cccnc1	Cruzain inh Det 16µM | Papain inh inactive
CN(C)c1ccc(C(=O)Nc2sc(Nc3ccccc3)nc2C(N)=O)cc1	none
CCN1CCN(C(=O)c2ccc3c(c2)N(Cc2cccc(Cl)c2)C(=O)c2ccccc2S3=O)CC1 (stereo not given)	none
CCCCNC(=O)c1ccc2nc(-c3ccco3)c(-c3ccco3)nc2c1	Cruzain inh noDet 16µM, Cruzain inh Det 14µM | Papain inh 16µM
O=C(NCCCO)c1ccc2nc(-c3ccco3)c(-c3ccco3)nc2c1	none (no result: Cruzain inh noDet, Cruzain inh Det) | Papain inh 28µM
Cc1ccc(C)c(NC(=O)CCc2c(C)n(C)c3cc(-c4ccccc4C)nn3c2=O)c1	none
Cc1ccc(-c2nc(CNC(=O)NC3CCCCC3)c(C)o2)cc1	none
C/C(CC(=O)Nc1cc(Cl)ccc1Cl)=N\NC(N)=S	Cruzain inh noDet 1µM, Cruzain inh Det 1µM | Papain inh 2.8µM
COc1ccc2cc3cc(C(=O)NCCCN4CCOCC4)oc3nc2c1	Cruzain inh noDet inconclusive, Cruzain inh Det 32µM | Papain inh 16µM
